Measured values published in the supplement of paper PMC4166925.
± gives the standard deviation of the averaged measurements. The full ranking holds about 33,000 sequences; the median of “E-score (dimensionless, -0.5 to 0.5)” is about -0.049, and the highest 2% start at about 0.37. The sample as a whole holds a higher share of the highest values than the screen did.

system: T1, PmTbr T-box DNA-binding domain (GST fusion); experiment: PBM E-score of 8-mer (E-score (dimensionless, -0.5 to 0.5)); Tbr is Tbrain of the sea star Patiria miniata (Pm) or the sea urchin Strongylocentrotus purpuratus (Sp); higher = stronger binding preference; conditions: the construct has about 5 more residues each side
T1 sequence: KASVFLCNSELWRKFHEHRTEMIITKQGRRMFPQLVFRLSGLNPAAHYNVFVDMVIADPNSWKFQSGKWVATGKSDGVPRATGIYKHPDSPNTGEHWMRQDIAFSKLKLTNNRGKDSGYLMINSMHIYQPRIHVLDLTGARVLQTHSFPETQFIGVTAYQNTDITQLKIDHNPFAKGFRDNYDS
Outline: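 Universal Agilent oligonucleotide arrays, made double-stranded by primer extension, were incubated with 200 nM GST-fused Tbr T-box DNA-binding domain in PBS (pH 7.5). The protein was expressed in BL21 E. coli at 20 °C and purified by glutathione affinity chromatography. After scanning and quantification, the Universal PBM Analysis Suite assigned an enrichment E-score to each ungapped 8-mer, averaged over duplicate arrays.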

Sequence	PBM E-score of 8-mer
ACTAACAC	0.412 ± 0.007
CGAGGTCC	-0.166 ± 0.06
AGGTGGCA	0.436 ± 0.0087
CCACTTCC	0.0762 ± 0.022
GTTGACGA	0.211 ± 0.012
AAGATCGA	-0.152 ± 0.084
ACCGACCC	0.00535 ± 0.068
TCACTTCA	0.186 ± 0.021
GTGCGAAA	0.4814 ± 0.0014
ACGCCTGG	0.236 ± 0.015
ATACCTAT	-0.0294 ± 0.018
CTGCGAAC	0.324 ± 0.013
CTTCACAC	0.4785 ± 0.0022
CATCACAA	0.179 ± 0.006
GAGCGCGA	0.291 ± 0.019
ATTATGCG	-0.162 ± 0.031
GGGCCCAA	-0.154 ± 0.022
GATACAGC	-0.197 ± 0.018
ATTCTGAG	-0.131 ± 0.012
AGTTAGGG	-0.128 ± 0.021

Sequence	PBM E-score of 8-mer
AAAGACCG	-0.149 ± 0.032
GTCCAACA	0.198 ± 0.045
ATCACGAG	0.167 ± 0.054
CCTAGTTC	-0.072 ± 0.0041
TGTCTAAA	-0.0695 ± 0.011
GGTCGCAC	0.373 ± 0.018
AATAGGTA	-0.0644 ± 0.018
CAGCGCGA	0.203 ± 0.029
GAGTGACA	0.373 ± 0.017
GACGCGAA	0.126 ± 0.066
ACGAATGG	0.0417 ± 0.027
ATGGTGTC	0.383 ± 0.02
CGTGCTAA	0.378 ± 0.021
CCGTGTTA	0.24 ± 0.041
AAGTGCCA	0.41 ± 0.0065
CAGCGCTG	0.0573 ± 0.064
TCTTGCCA	0.0678 ± 0.023
CTAGGTTC	-0.0841 ± 0.0095
AGCAACCT	-0.0154 ± 0.04
CTAGGATC	-0.255 ± 0.018

Sequence	PBM E-score of 8-mer
GAGAGATA	-0.0805 ± 0.045
AAAGGTAT	-0.0701 ± 0.061
CCCACTCC	-0.0608 ± 0.036
GGTGCTCA	-0.112 ± 0.025
GGCTAACA	0.179 ± 0.019
CGTTGACC	0.0227 ± 0.075
TACTGACA	0.1838 ± 0.00074
GTACTTAA	-0.16 ± 0.011
TCGTGACA	0.358 ± 0.017
AACCTGAG	0.0264 ± 0.17
GCGGTTAC	-0.0207 ± 0.021
ACCACACC	0.361 ± 0.023
AAGTGTTC	0.298 ± 0.012
AAGTGTCC	0.281 ± 0.011
AATGCTGG	-0.209 ± 0.026
ACCACCCT	0.0583 ± 0.021
AACACCAA	0.393 ± 0.011
AGGCGTCG	0.353 ± 0.029
